Assay outcomes as filed in PubChem BioAssay.
HSF1 activator: increases HSF-1 driven luciferase reporter signal; NIH3T3-HGL HSF-1 luciferase reporter, MG132, 8 h; 100% = twice DMSO control signal; activation, % at 9 µM; actives 1.7% (n = 300,000);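 active = mean replicate activation of at least 50% with a set share of replicates each reaching 50%; inconclusive = only one of those two conditions met; inactive = mean below 50% and too few replicates reaching it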
HSF1 inh: HSF1 inhibition | NIH3T3-HGL HSE-luciferase, MG132-induced, luminescence 8 h; active compounds read low | actives 0.77% (n = 300,000) | activity change, negative = inhibition, % at 7.5 µM (by protocol);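 active = more than half of replicate wells show activity change below -50%, luminescence cut by over half; inconclusive = some wells, but at most half, below -50%; inactive = no replicate well below -50%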;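 note: luciferase reports HSF-1 transcriptional activity via heat shock element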
esBAF inh: SWI/SNF esBAF complex inhibition. mouse ES cells, Bmi1-luciferase knock-in reporter, 24 h; 100% = twice the neutral-well signal. actives 2% (n = 350,000). reporter increase, % at 12.5 µM; in the data active = activation above about 40%; inconclusive = no clear call, values can overlap the other calls;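 note: a rise in the Bmi1 reporter signal indicates esBAF inhibition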
SMARCA2 act: SMARCA2 function activation, primary screen | activation, % at 9.1 µM | AID 652017 | actives 1% (n = 370,000) | MG213 cells, MMTV-luciferase reporter, dexamethasone, overnight; in the data active = activation above about 7.8%
MITF act: increases MITF-driven TRPM1 promoter luciferase signal; activation, % at 12.5 µM; actives 0.75% (n = 300,000); SK-MEL-5 TRPM1-promoter luciferase, 24 h; % of positive control, neutral wells = 0; AID 588334;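 active = mean activation of at least 80% with every replicate also reaching 80%; inconclusive = mean reaches 80% but some replicate falls short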
Wnt bcat act: activates Wnt/beta-catenin signaling in a reporter cell assay | activator, plate reader | activation, % at 9.35 µM | actives 1.2% (n = 300,000); in the data active = activation above about 30%, passing the limit was not always enough; inconclusive = no clear call, values can overlap the other calls
SMARCA2 act conf: SMARCA2 activation, confirmation screen. shares compounds with SMARCA2 act. activation, % at 9.1 µM. MG213 cells, MMTV-luciferase with dexamethasone, luminescence, overnight; MG213 cells expressing E1A, Rb sequestered; DMSO wells 0%, reference activator 100%. actives 30% (n = 3,500);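 active = activation above its plate's cutoff, the mean activation of tested wells plus 3 SD, cut at about 7.9% in these data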
VP16 Luc act: activates GAL4-VP16 luciferase, flagging SMARCA2 activator hits; activation, % at 9.1 µM; HEK293 GAL4-VP16 pG5luc reporter, luciferase luminescence; scaled: DMSO wells 0%, SAHA wells 100%; shares compounds with SMARCA2 act; actives 41% (n = 3,500);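 active = activation above the solvent-only control well mean plus 3 SD, averaged across control plates, cut at about 5.2% in these data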
A number is an active result; n = inactive; u = inconclusive; x = not tested or not shown. Sampled rows, rich in hits. Any-hit rate of the full collection: about 4.3%.

SMILES | HSF1 activator | HSF1 inh | esBAF inh | SMARCA2 act | MITF act | Wnt bcat act | SMARCA2 act conf | VP16 Luc act
COc1ccc(OC)c2sc(N(CCN(C)C)C(=O)/C=C/c3cccs3)nc12 | n | n | n | 15 | n | n | 17 | n
COC1C(CO)OC(n2c3c(Cl)cccc3c3c4c(c5c6cccc(Cl)c6[nH]c5c32)C(=O)NC4=O)C(O)C1O (stereo unspecified) | x | x | x | 10.1 | n | n | 22.8 | n
COC(=O)c1cccc(NC(=O)Cn2cnc3ccccc3c2=O)c1 | n | n | n | 13 | n | n | n | n
COCc1c(C#N)c(NCCc2ccc(F)cc2)nc(C)c1[N+](=O)[O-] | n | n | x | n | n | n | x | x
C[C@H](CO)N1C[C@H](C)[C@H](CN(C)C(=O)Nc2ccc(F)cc2)OCCCC[C@H](C)Oc2ccc(NC(=O)NC3CCCCC3)cc2C1=O | x | x | n | x | x | x | x | x
CC1CCN(c2nc3ccc(C(=O)NCCCN4CCCCC4)cc3s2)CC1 | n | n | 62 | 12 | n | n | n | 17
Cc1nc(-c2ccccc2)sc1C(=O)CSc1ccc(Cl)cc1 | n | n | n | n | n | x | x | x
CO[C@@H]1CN(C)C(=O)c2cc(NC(=O)C3CC3)ccc2OC[C@H](C)N(Cc2ccncc2)C[C@H]1C | x | x | n | x | x | x | x | x
Cc1ccc(/C=C/C(=O)NCc2cccs2)c(C)c1 | u | n | x | n | n | n | x | x
CC(C)(C)CC(=O)Nc1nnc(CCc2ccccc2)s1 | n | n | u | n | x | n | x | x
CO[C@H]1CN(C)C(=O)c2cc(NS(=O)(=O)c3ccccc3)ccc2OC[C@@H](C)N(Cc2cccnc2)C[C@H]1C | x | x | n | x | x | x | x | x
O=C1CCC(C(=O)N2CCCCCC2)CN1Cc1cccc(C(F)(F)F)c1 (stereo unspecified) | n | n | n | 9.2 | n | n | n | n
CN(C)c1cccc(CNC(=O)c2csc([C@@H]3O[C@H](CO)[C@@H](O)[C@H]3O)n2)c1 | x | x | n | 8.3 | x | n | n | n
COC(=O)c1ccc(NC(=S)NC2c3ccccc3CC2O)cc1 (stereo unspecified) | n | n | x | 8.3 | n | n | n | n
CC(=O)c1ccc(OCCCC(=O)OCc2nnc(-c3ccc(Cl)cc3)o2)cc1 | n | n | x | 8.3 | x | n | 8.4 | n
COc1ccc(C2N(c3cc(Cl)ccc3OC)C(=O)C3CCCN32)c(OC)c1 (stereo unspecified) | n | n | n | 9.5 | n | n | n | n
C[C@H]1CN([C@@H](C)CO)C(=O)c2cc(NC(=O)c3ccncc3)ccc2O[C@@H]1CN(C)Cc1ccccc1 | x | x | n | x | x | x | x | x
C[C@@H]1CCCCO[C@H](CN(C)S(=O)(=O)c2cn(C)cn2)[C@@H](C)CN([C@@H](C)CO)C(=O)c2cc(NC(=O)Nc3ccc4c(c3)OCO4)ccc2O1 | x | x | n | x | x | x | x | x
CCc1c(O)nc(SCC(=O)NC(C)(C)C)n(-c2ccccc2)c1=O | n | n | n | 8.1 | n | n | n | n
O=C(Nc1cccc(O)c1)c1c(O)c2ccccc2[nH]c1=O | n | n | n | 10 | x | n | n | 9.3
Cc1cccc(Cc2cnc(NC(=O)c3ccc(C)o3)s2)c1 | n | n | x | 11 | 88 | 51 | n | n
CC1CCC(NC(=O)c2cccn2C)CC1 (stereo unspecified) | x | x | n | 8.8 | n | 42.1 | 10.8 | 10.8
CN(C)c1ccc(/C=C2\CCCc3c2nc2ccccc2c3C(=O)O)cc1 | n | n | 58.8 | 9.6 | n | n | n | 5.5
Cc1cc(NC(=O)CSc2nnc(C3CC3)n2C)no1 | n | n | n | n | n | n | x | x
COc1cc(O)c2c(=O)c(-c3ccc(O[C@@H]4O[C@H](CO)[C@@H](O)[C@H](O)[C@H]4O)cc3)coc2c1 | n | n | n | 8.8 | n | 36 | 13 | 9.1
SMILES | HSF1 activator | HSF1 inh | esBAF inh | SMARCA2 act | MITF act | Wnt bcat act | SMARCA2 act conf | VP16 Luc act
Cc1cc(Cl)c2oc(C(=O)NCCC3CCCCO3)c(C)c2c1 (stereo unspecified) | n | n | u | 8.9 | 95 | n | n | n
CN1[C@H](CO)[C@H]2c3ccccc3N(C(=O)Nc3cc(F)ccc3F)C[C@H]21 | x | x | n | x | x | x | x | x
COc1cc(/C=C/c2ccc3c(Br)cc(Br)c(O)c3n2)ccc1O | n | n | n | 8.7 | n | n | n | 7.9
CCNC(=O)C[C@H]1CC[C@@H]2[C@H](COc3ccc(NC(=O)Nc4ccccc4Cl)cc3C(=O)N2C)O1 | x | x | n | x | x | x | x | x
CC=Cc1ccc2n(c1=O)C[C@@H]1[C@@H](CO)[C@H](C(=O)NCCC)[C@H]2N1CCC(F)(F)F (mixture of isomers) | x | x | n | x | x | x | x | x
C[C@@H]1CN([C@@H](C)CO)S(=O)(=O)c2ccc(C#CC3CC3)cc2O[C@@H]1CN(C)S(C)(=O)=O | x | x | n | x | x | x | x | x
COC(=O)C1=C(C)N(Cc2ccccc2C(F)(F)F)C(=NCc2cccc(C(F)(F)F)c2)NC1c1ccc(C(F)(F)F)cc1 (stereo unspecified) | x | x | x | 10.2 | x | n | n | n
CC(=O)c1c(O)cc(C(C)C)n(-c2ccccc2)c1=O | n | n | x | 20.4 | n | n | n | n
Cn1nc(N)c2c(-c3ccc(Cl)cc3)c(C#N)c(N)nc21 | n | n | x | n | n | x | x | x
CN(CC(=O)NCc1ccccc1)S(=O)(=O)c1ccc2c(c1)CCC(=O)N2 | n | n | n | n | n | n | x | x
CSc1ncccc1C(=O)OCC(=O)NC1CCCC1 | x | x | n | 8.6 | n | n | n | n
COc1ccc(NS(=O)(=O)c2cccc(C(=O)NNC(=O)CNC(=O)c3ccccc3F)c2)cc1 | n | n | n | 8.2 | n | n | n | n
Cc1cc(C(=O)Nc2cccc3c2O[C@@H](CN(C)Cc2ccc(C(=O)Nc4ccccc4N)cc2)[C@@H](C)CN([C@@H](C)CO)C3=O)n(C)n1 | x | x | n | x | x | x | x | x
CCS(=O)(=O)N1Cc2ccccc2CC1C(=O)Nc1ccc(F)c(F)c1 (stereo unspecified) | 59.5 | n | n | 14.6 | n | n | n | n
COc1cccc(/C=C/c2ccc3cccc(O)c3n2)c1 | n | n | n | 14 | n | u | n | 23
Cc1ccc(C(=O)N/C(=C/c2ccc(-c3ccc([N+](=O)[O-])cc3)o2)C(=O)NCCCN(C)C)cc1 | n | n | x | 9.5 | x | n | 12.1 | n
CCC(C)NC(=O)C1(N2C(=O)c3ccccc3C2=O)CCCC1 (stereo unspecified) | x | x | n | 8.8 | n | n | n | n
COc1ccc(N(C)S(=O)(=O)c2ccc(C)cc2)c([N+](=O)[O-])c1 | n | n | x | n | n | n | x | x
CN(C)S(=O)(=O)c1ccc(C(=O)Nc2nc(-c3cccs3)cs2)cc1 | n | n | n | n | x | n | x | x
Cc1cc(=O)n2[nH]c(N)c(N=Nc3ccccc3F)c2n1 | n | n | x | n | n | n | x | x
COc1cccc(C(=O)NC2CC3CCCC(C2)N3CC(=O)Nc2ccccc2C(F)(F)F)c1 (stereo unspecified) | n | n | n | n | n | n | x | x
CCN1C(=O)/C(=C2/C(=O)N3c4c(cc(OC(C)=O)cc42)C(C)=CC3(C)C)SC1=S | n | n | x | 10.1 | n | n | n | n
CN(C)CC(=O)N1[C@@H]2Cn3c(ccc(C4=CCCC4)c3=O)[C@H]1[C@@H](C(=O)NCC1CCCCC1)[C@@H]2CO | x | x | n | x | x | x | x | x
O=C1N=c2ccccc2=C1c1[nH]c(=S)[nH]c1O | n | n | n | n | n | n | x | x
C[C@@H]1CN([C@H](C)CO)C(=O)c2cc(C#CC3CCCCC3)cnc2O[C@@H]1CN(C)C | x | x | n | x | x | x | x | x
